Source: PubChem BioAssay
This is a sample that favours compounds with a hit; in the whole collection about 21% have one here.
Pf growth 96h – P. falciparum growth inhibition at 96 hours; P. falciparum luciferase reporter growth, 96 h; Potency, µM (highest dose often 28.7 µM), for the others: at the highest dose activity change, negative = inhibition, actives largely listed as inhibitors; 6.9% of 320,000 active; AID 504834; further: potency means the concentration at half of the fitted maximal effect; on the % scale 0 is the no-effect control and ±100 the full control effect
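Infected RBCs, 2% Hct / 0.05% parasitemia final; luciferase-reporter P. falciparum; cpd 96 h, 37 C, 5% CO2; luciferase detection reagent; luminescence.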
NS1 inh – influenza NS1 inhibition; Potency, µM (doses to about 46.1 µM), inactives show at the highest dose activity, positive = more growth; 0.4% of 270,000 active; calls by dose curve; further: potency means the concentration at half of the fitted maximal effect; actives are rising curves; nearly all actives have a fitted effect of over 50% in size
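Recovery from NS1-induced slow growth read by OD600 in budding yeast switched to galactose assay medium (pH 6.0, -URA) at 1:100 dilution. Compound 23 nl per well; the matching strain lacking NS1 serves as control.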
Pf growth 48h – inhibits P. falciparum growth in the first generation, 48 h; P. falciparum luciferase growth in erythrocytes, 48 h; 5.9% of 310,000 active; Potency, µM (highest dose often 28.7 µM), for the others: at the highest dose activity change, negative = inhibition, actives largely listed as inhibitors; further: potency means the concentration at half of the fitted maximal effect; on the % scale 0 is the no-effect control and ±100 the full control effect
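Growth was read as firefly luciferase luminescence after a 48 h, 37 C, 5% CO2 exposure of compounds to reporter-bearing P. falciparum cultures (0.1% parasitemia, 2% hematocrit final) in Albumax-supplemented RPMI 1640.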
CHX counter – affects cycloheximide protein synthesis inhibition readout, counter-screen; cell reporter, cycloheximide protein synthesis inhibition counterscreen; 12% of 300,000 active; max response, %; in the data active means max response mostly above about 13%, no sharp cut-off; inactive means mostly below about 14%; further: read at 38.3 µM for the half of the compounds with a filed dose; 0% is about no effect
FBPA Giardia inh – inhibitors of Giardia lamblia fructose-1,6-bisphosphate aldolase. A8B2U2. purified Giardia FBPA. Potency, µM (doses to about 59.6 µM), for inactives: at the top dose activity, negative = inhibition, actives largely listed as inhibitors. 0.71% of 290,000 active. AID 2451; further: potency means the concentration at half of the fitted maximal effect; on the % scale 0 is the no-effect control and ±100 the full control effect; nearly all actives have a fitted effect of over 55% in size
Target sequence (A8B2U2 whole entry, looked up): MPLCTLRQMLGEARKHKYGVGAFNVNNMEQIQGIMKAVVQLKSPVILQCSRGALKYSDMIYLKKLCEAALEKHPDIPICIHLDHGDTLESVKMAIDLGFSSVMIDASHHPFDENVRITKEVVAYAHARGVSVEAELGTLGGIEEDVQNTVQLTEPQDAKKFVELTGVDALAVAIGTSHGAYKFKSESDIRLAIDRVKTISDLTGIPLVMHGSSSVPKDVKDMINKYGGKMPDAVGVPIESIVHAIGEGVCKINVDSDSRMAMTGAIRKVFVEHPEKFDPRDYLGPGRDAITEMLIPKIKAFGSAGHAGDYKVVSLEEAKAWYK
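40 nM FBPA preincubated 10 min at RT with compound (up to 57.5 uM final), then substrate plus GAPDH/TPI/NAD/arsenate coupling and diaphorase/resazurin added. Fluorescence read after 20 min at RT, 525/598 nm.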
Shiga toxin inh – blocks Shiga toxin action in Vero cells; Vero cells, Shiga toxin protein synthesis inhibition reporter; inhibition, % at 38.7 µM; 9.2% of 290,000 active; AID 2315; in the data active means inhibition mostly above about 28%, no sharp cut-off; inactive means mostly below about 43%; further: 0% is about no effect
Numbers without * were called inactive; i = inactive; ? = inconclusive; . = no result shown; + = active, no number; [ ] = another dose, or the depositor's remark. Unless noted, the call rests on the fitted dose curve; in most records, active means well fitted curve in the direction sought with a large enough effect; inconclusive means small, poorly fitted or top-dose-only effect, or another doubt; inactive means no such curve, though single readings can be large; an effect the other way counts as inactive or inconclusive.

SMILES	Pf growth 96h	NS1 inh	Pf growth 48h	CHX counter	FBPA Giardia inh	Shiga toxin inh
O=C1[C@H]2[C@H]3[C@H](O)[C@H](O)C/C(=N/OCc4ccccc4)[C@H]3CC[C@@H]2C(=O)N1c1cccc(Oc2ccccc2)c1	.	.	.	.	-1.2%[12.9 µM]	.
Cc1nc2ccc(C(=O)Nc3ccc4nc[nH]c4c3)cc2[nH]1	-10.0%	4.1%	26.0%	5.4	-11.8%	-8.1
O=C(/C=C/c1ccco1)NCc1ccc2c(c1)OCO2	-4.1%	1.7%	8.0%	16.4	-3.0%	11.0
O=C(Nc1ncc([N+](=O)[O-])s1)c1ccccc1Br	?	-118.2%	14.1%	49.6*	-13.5%	65.1*
Cn1c(CN2CCCC2)nc2cc(NC(=O)c3cccs3)ccc21	26.1%	16.7%	69.8%	34.9*	-11.1%	64.5*
O=C(NC1CC1)C1=C[C@@H](c2ccc3c(c2)OCO3)C[C@@H](OCc2ccc(CO)cc2)O1	12.7%	-3.7%	-14.6%	-1.4	6.2%	41.1
O=C(NC(=S)Nc1nc(-c2ccc(Br)cc2)cs1)c1cccnc1	?	9.4%	13.3%	0.5	3.7%	-7.0
C=CCc1ccc(O)c(-c2cc(CC=C)ccc2O)c1	3.7µM*	-35.3%	?	-8.6	-2.6%	-5.6
Nc1ccccc1C(=O)/C=C/c1ccc2c(c1)OCO2	73.3%	-5.9%	220.9%	69.0*	0.4%	116.4*
Oc1ccc(Cl)cc1CNc1nccs1	?	-9.7%	?	9.2	-0.6%	17.3
CC(C)(C)c1ccc(OC(=O)c2ccccc2)cc1	19.5%	0.3%	62.0%	-2.0	-2.7%	17.6
COc1ccc(-c2nc(C=O)cs2)cc1	29.9%	-32.6%	18.6%	13.2*	0.8%	39.2*
C#CCOCCOCCOCCNc1nc(N2CCN(C(=O)CCCCCCCCCCNC(=O)[C@H]([C@@H](C)CC)n3cc(CCCCN=C(N)N)nn3)CC2)nc(N2CCN(C(=O)CCCCCCCCCCNC(=O)[C@H](CCCN=C(N)N)n3cc(C[C@@H](C)CC)nn3)CC2)n1	5.22µM*	.	4.65µM*	.	.	.
O=C(Cc1nc2ccccc2[nH]1)c1cccc([N+](=O)[O-])c1	?	6.7%	11.7µM*	37.5*	-19.3%	70.0*
Cc1cccc(-c2nnc(SCCC(=O)N3CCOCC3)o2)c1	?	-2.5%	39.8%	9.0	0.4%	50.3
O=C1SC(SC(=Nc2ccccc2)Nc2ccccc2)C(=O)N1c1ccccc1 (stereo not given)	41.2%	-20.4%	52.0%	40.8*	-3.6%	59.8*
O=C(N1CCN(c2ccccn2)CC1)C(Cl)(Cl)Cl	1.9%	23.1%	9.28µM*	27.5*	0.3%	33.9*
O=C(CC(=O)Nc1cccc(Cl)c1)N/N=C\c1ccccc1	?	-7.6%	23.0%	13.0	-25.5%	2.5
CC1CCN(C(=O)CNC(=O)CNC(=O)Cc2ccccc2)CC1	?	13.3%	9.8%	-4.0	.	17.1
Cc1nn(-c2ccc(N3CCOCC3)nn2)c(C)c1CCC(=O)N1CCN(C)CC1	?	1.2%	23.7%	5.7	0.9%	-3.6
CCCCn1c(N)c(N(CC(C)C)C(=O)COC(=O)Cc2cccc(OC)c2)c(=O)[nH]c1=O	0.7%	.	?	.	.	.
Cn1cccc1/C=N/NC(=O)c1sc2cc(Cl)ccc2c1Cl	2.33µM*	12.3%	6.5%	-0.3	8.0%	15.8
O=C(Nc1nc2ccccc2[nH]1)c1ccc([N+](=O)[O-])cc1	?	.	i	28.2*	4.4%	91.6*
Cc1c(C(=O)OC2CCC(C)CC2)[nH]c2c1C(=O)CCC2 (stereo not given)	2.1%	-59.9%	-17.8%	43.3*	0.0%	76.1*
Cc1cc(O)c(/C=N/Nc2ccccc2)c(=O)o1	16.5%	-5.9%	-21.0%	19.8*	-1.0%	-0.4
SMILES	Pf growth 96h	NS1 inh	Pf growth 48h	CHX counter	FBPA Giardia inh	Shiga toxin inh
Cc1cccc(N2CCN(C(=O)C3CCN(S(=O)(=O)N4CCOCC4)CC3)CC2C)c1 (stereo not given)	-21.3%	.	-14.9%	-5.0	5.2%	4.5
Cc1ccnc(NS(=O)(=O)c2ccc(NS(=O)(=O)c3cc(Cl)ccc3Cl)cc2)n1	7.5%	2.9%	2.0%	3.8	-4.9%	-7.1
C=CCC1CCC/C(=N\NS(=O)(=O)c2ccc(C)cc2)C1 (stereo not given)	14.9%	22.7%	-0.2%	-1.8	.	-29.3
CC(C)(C)CC(=O)Nc1ccc(-c2cn3cccnc3n2)cc1	-17.2%	1.2%	66.9%	38.8*	0.1%	72.1*
O=C(Nc1ccc2c(c1)OCCO2)C1CCCN(S(=O)(=O)Cc2ccccc2)C1 (stereo not given)	0.0%	-4.7%	.	55.8*	-12.6%	71.9*
CN(C)C(=S)N=Nc1[nH]c2ccccc2c1O	?	.	?	39.4*	-13.3%	65.9*
O=C(COc1ccc(Cl)cc1Cl)N1CCCCCC1	53.3%	-9.3%	.	27.9	6.1%	21.8
CC(C)OC(=O)c1cc(-c2ccc(C=O)o2)ccc1Cl	14.7µM*	-18.3%	31.0%	11.0*	-3.0%	21.2
CCN1CCN(C(=O)COCc2cc(-c3ccc4c(c3)OCO4)on2)CC1	33.7%	3.5%	43.1%	21.9*	.	27.2
Cc1ccc(/C=N/n2cnc3sc(-c4ccccc4)cc3c2=O)o1	84.6%	-5.0%	.	23.5*	3.1%	46.5*
O=C1CCCN1CCCNC(=S)Nc1ccc(Cl)cc1Cl	12.4%	.	27.1%	7.8	0.3%	12.8
C/C=C\C=C\C(=O)N1CC2(CC(c3cccc(NC(=O)COc4ccc(Cl)cc4)c3)=NO2)C[C@H]1C(N)=O (stereo not given in full)	10.4µM*	4.6%	13.1µM*	-5.8	-11.0%	1.9
CCOC(=O)c1ccc(NC(=S)NNC(=O)C2(C)CC2(Cl)Cl)cc1 (stereo not given)	?	-17.3%	26.9%	15.2	4.7%	+
COc1cc(NC(=O)c2ccccc2F)ccc1NC(=O)c1ccccc1Cl	71.8%	.	5.0%	10.5	3.0%	16.9
c1ccc2c(c1)oc1c(N3CCN(Cc4ccc5c(c4)OCO5)CC3)ncnc12	.	-56.4%	?	36.0*	0.5%	97.8*
Cc1ccc2nc(SCC(=O)NC(=O)NCc3ccco3)[nH]c2c1	.	2.9%	?	12.8*	0.9%	13.3
CC1CCN(C(=O)CSc2nnc(-c3cccnc3)o2)CC1	?	0.0%	16.3%	-5.7	.	-7.1
Cc1ccc(NC(=O)NC(=O)COc2ccccc2C(N)=O)c(C)c1	-12.0%	.	21.2%	.	.	.
Cc1cc(C)c(S(=O)(=O)Nc2ccc(-c3cn4ccccc4n3)cc2)c(C)c1	.	14.4%	14.7µM*	15.3	-5.5%	15.3
COc1ccc(OC)c(S(=O)(=O)Nc2c(C)n(C)n(-c3ccccc3)c2=O)c1	14.7µM*	9.1%	-7.5%	1.1	3.1%	-6.7
CCc1ccccc1N(CC(=O)NC(C)C)C(=O)CCC(=O)Nc1nccs1	-0.7%	5.5%	?	-1.3	2.8%	-8.0
COc1ccc(Cl)cc1NC(=O)CN(C)C(=O)c1cccc(-n2cnnn2)c1	-6.5%	.	-21.1%	.	.	.
